# From PubChem BioAssay AID1159580 (chemical genetic matrix, 2015)
# The campaign covered roughly 5,500 compounds. About 2,000 (36%) were called active. Another 18% or so got no clear call; they are omitted. Some of the results follow. A number with no mark means an inactive call. No stated cut-off is given here; in the data, active means normalized growth mostly below about 0.91 (no sharp cut-off); inconclusive means no clear call, values can overlap the other calls; inactive means mostly above about 0.92.
# Assay: chemical genetic growth profiling, strain panel (AID 1159580);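 further: tested at 20 µM; growth read once vehicle control cultures reached saturation at 30 °C; 1 = growth at the plate median or of vehicle wells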
# Details: growth OD
smiles,measurement,setting,value
Nc1ccc(N=Nc2ccccc2)c(N)n1,normalized growth,"S. cerevisiae deletion strains, locus YJR075W, strain HOC1, stronger effect = lower value",0.991
same,normalized growth,"S. cerevisiae deletion strains, locus YKL009W, strain mrt4, stronger effect = lower value",0.933
same,normalized growth,"S. cerevisiae deletion strains, locus YKL068W, stronger effect = lower value",1.02
same,normalized growth,"S. cerevisiae deletion strains, locus YKL085W, strain MDH1 (second series), stronger effect = lower value",1.01
same,normalized growth,"S. cerevisiae deletion strains, locus YKL085W, strain MDH1, stronger effect = lower value",1.01
same,normalized growth,"S. cerevisiae deletion strains, locus YKL160W, strain elf1, stronger effect = lower value",0.772 (active)
same,normalized growth,"S. cerevisiae deletion strains, locus YKL190W, strain CNB1, stronger effect = lower value",1
same,normalized growth,"S. cerevisiae deletion strains, locus YKR001C, strain vps1, stronger effect = lower value",0.885 (active)
same,normalized growth,"S. cerevisiae deletion strains, locus YKR026C, strain gcn3, stronger effect = lower value",0.969
same,normalized growth,"S. cerevisiae deletion strains, locus YKR091W, strain srl3, stronger effect = lower value",0.959
same,normalized growth,"S. cerevisiae deletion strains, locus YLL001W, strain dnm1, stronger effect = lower value",0.8 (active)
same,normalized growth,"S. cerevisiae deletion strains, locus YLL026W, stronger effect = lower value",0.825 (active)
same,normalized growth,"S. cerevisiae deletion strains, locus YLL041C, strain sdh2, stronger effect = lower value",0.896 (active)
same,normalized growth,"S. cerevisiae deletion strains, locus YLR027C, strain aat2, stronger effect = lower value",0.802 (active)
same,normalized growth,"S. cerevisiae deletion strains, locus YLR039C, strain RIC1, stronger effect = lower value",0.596 (active)
same,normalized growth,"S. cerevisiae deletion strains, locus YLR058C, strain SHM2, stronger effect = lower value",1
same,normalized growth,"S. cerevisiae deletion strains, locus YLR102C, strain apc9, stronger effect = lower value",1.02
same,normalized growth,"S. cerevisiae deletion strains, locus YLR113W, strain HOG1, stronger effect = lower value",0.997
same,normalized growth,"S. cerevisiae deletion strains, locus YLR221C, strain rsa3, stronger effect = lower value",0.7 (active)
same,normalized growth,"S. cerevisiae deletion strains, locus YLR258W, strain gsy2, stronger effect = lower value",0.771 (active)
same,normalized growth,"S. cerevisiae deletion strains, locus YLR262C, strain YPT6 (second series), stronger effect = lower value",0.351 (active)
same,normalized growth,"S. cerevisiae deletion strains, locus YLR262C, strain YPT6, stronger effect = lower value",0.574 (active)
same,normalized growth,"S. cerevisiae deletion strains, locus YLR268W, strain sec22, stronger effect = lower value",0.982
same,normalized growth,"S. cerevisiae deletion strains, locus YLR320W, strain mms22, stronger effect = lower value",0.429 (active)
same,normalized growth,"S. cerevisiae deletion strains, locus YLR330W, strain CHS5, stronger effect = lower value",0.992
same,normalized growth,"S. cerevisiae deletion strains, locus YLR342W, strain FKS1 (second series), stronger effect = lower value",0.916
same,normalized growth,"S. cerevisiae deletion strains, locus YLR342W, strain FKS1, stronger effect = lower value",0.861 (active)
same,normalized growth,"S. cerevisiae deletion strains, locus YLR357W, strain rsc2, stronger effect = lower value",1.04
same,normalized growth,"S. cerevisiae deletion strains, locus YLR370C, strain arc18, stronger effect = lower value",0.946
same,normalized growth,"S. cerevisiae deletion strains, locus YLR371W, strain rom2, stronger effect = lower value",1.03
same,normalized growth,"S. cerevisiae deletion strains, locus YLR384C, strain iki3, stronger effect = lower value",0.972
same,normalized growth,"S. cerevisiae deletion strains, locus YLR418C, strain cdc73, stronger effect = lower value",0.881
same,normalized growth,"S. cerevisiae deletion strains, locus YML016C, strain PPZ1, stronger effect = lower value",0.987
same,normalized growth,"S. cerevisiae deletion strains, locus YML032C, strain rad52, stronger effect = lower value",0.938
same,normalized growth,"S. cerevisiae deletion strains, locus YML120C, strain ndi1, stronger effect = lower value",0.79 (active)
same,normalized growth,"S. cerevisiae deletion strains, locus YML124C, strain tub3, stronger effect = lower value",1.02
same,normalized growth,"S. cerevisiae deletion strains, locus YMR058W, strain fet3, stronger effect = lower value",0.716 (active)
same,normalized growth,"S. cerevisiae deletion strains, locus YMR078C, strain ctf18, stronger effect = lower value",1.01
same,normalized growth,"S. cerevisiae deletion strains, locus YMR125W, strain sto1, stronger effect = lower value",0.962
same,normalized growth,"S. cerevisiae deletion strains, locus YMR129W, stronger effect = lower value",0.978
same,normalized growth,"S. cerevisiae deletion strains, locus YMR205C, strain PFK2, stronger effect = lower value",0.568 (active)
same,normalized growth,"S. cerevisiae deletion strains, locus YMR223W, strain ubp8, stronger effect = lower value",0.92
same,normalized growth,"S. cerevisiae deletion strains, locus YMR231W, strain pep5, stronger effect = lower value",0.971
same,normalized growth,"S. cerevisiae deletion strains, locus YMR263W, strain SAP30, stronger effect = lower value",0.927
same,normalized growth,"S. cerevisiae deletion strains, locus YMR307W, strain GAS1, stronger effect = lower value",1.21
same,normalized growth,"S. cerevisiae deletion strains, locus YNL067W, strain RPL9B, stronger effect = lower value",0.922
same,normalized growth,"S. cerevisiae deletion strains, locus YNL071W, strain lat1, stronger effect = lower value",0.261 (active)
same,normalized growth,"S. cerevisiae deletion strains, locus YNL128W, strain TEP1, stronger effect = lower value",0.966
same,normalized growth,"S. cerevisiae deletion strains, locus YNL153C, strain GIM3, stronger effect = lower value",0.975
same,normalized growth,"S. cerevisiae deletion strains, locus YNL183C, strain NPR1, stronger effect = lower value",0.934
same,normalized growth,"S. cerevisiae deletion strains, locus YNL209W, strain ssb2, stronger effect = lower value",0.791 (active)
same,normalized growth,"S. cerevisiae deletion strains, locus YNL233W, strain BNI4, stronger effect = lower value",0.937
same,normalized growth,"S. cerevisiae deletion strains, locus YNL248C, strain rpa49, stronger effect = lower value",0.814 (active)
same,normalized growth,"S. cerevisiae deletion strains, locus YNL250W, strain rad50, stronger effect = lower value",1.02
same,normalized growth,"S. cerevisiae deletion strains, locus YNL271C, strain bni1, stronger effect = lower value",0.995
same,normalized growth,"S. cerevisiae deletion strains, locus YNL298W, strain CLA4, stronger effect = lower value",0.928
same,normalized growth,"S. cerevisiae deletion strains, locus YNL307C, strain MCK1, stronger effect = lower value",0.798 (active)
same,normalized growth,"S. cerevisiae deletion strains, locus YNL322C, strain KRE1 (second series), stronger effect = lower value",1.03
same,normalized growth,"S. cerevisiae deletion strains, locus YNL322C, strain KRE1, stronger effect = lower value",1.01
same,normalized growth,"S. cerevisiae deletion strains, locus YNR049C, strain mso1, stronger effect = lower value",0.965
same,normalized growth,"S. cerevisiae deletion strains, locus YNR052C, strain pop2, stronger effect = lower value",0.936
same,normalized growth,"S. cerevisiae deletion strains, locus YOL006C, strain TOP1, stronger effect = lower value",0.332 (active)
same,normalized growth,"S. cerevisiae deletion strains, locus YOL012C, strain htz1",1.24
same,normalized growth,"S. cerevisiae deletion strains, locus YOL147C, strain pex11, stronger effect = lower value",0.982
same,normalized growth,"S. cerevisiae deletion strains, locus YOR001W, strain rrp6, stronger effect = lower value",0.753 (active)
same,normalized growth,"S. cerevisiae deletion strains, locus YOR061W, strain CKA2, stronger effect = lower value",0.995
same,normalized growth,"S. cerevisiae deletion strains, locus YOR069W, strain VPS5, stronger effect = lower value",0.998
same,normalized growth,"S. cerevisiae deletion strains, locus YOR070C, strain gyp1, stronger effect = lower value",0.774 (active)
same,normalized growth,"S. cerevisiae deletion strains, locus YOR080W, strain dia2, stronger effect = lower value",0.967
same,normalized growth,"S. cerevisiae deletion strains, locus YOR083W, strain WHI5, stronger effect = lower value",0.784 (active)
same,normalized growth,"S. cerevisiae deletion strains, locus YOR106W, strain vam3, stronger effect = lower value",0.563 (active)
same,normalized growth,"S. cerevisiae deletion strains, locus YOR136W, strain idh2, stronger effect = lower value",1.01
same,normalized growth,"S. cerevisiae deletion strains, locus YOR144C, strain elg1, stronger effect = lower value",1.01
same,normalized growth,"S. cerevisiae deletion strains, locus YOR184W, strain ser1, stronger effect = lower value",1.02
same,normalized growth,"S. cerevisiae deletion strains, locus YOR231W, strain MKK1, stronger effect = lower value",0.942
same,normalized growth,"S. cerevisiae deletion strains, locus YOR265W, strain rbl2, stronger effect = lower value",0.903 (active)
same,normalized growth,"S. cerevisiae deletion strains, locus YOR270C, strain vph1, stronger effect = lower value",0.243 (active)
same,normalized growth,"S. cerevisiae deletion strains, locus YOR290C, strain snf2, stronger effect = lower value",0.782 (active)
same,normalized growth,"S. cerevisiae deletion strains, locus YOR316C, strain cot1, stronger effect = lower value",1.02
same,normalized growth,"S. cerevisiae deletion strains, locus YPL051W, strain arl3, stronger effect = lower value",0.554 (active)
same,normalized growth,"S. cerevisiae deletion strains, locus YPL055C, strain LGE1, stronger effect = lower value",0.934
same,normalized growth,"S. cerevisiae deletion strains, locus YPL078C, strain atp4, stronger effect = lower value",0.741 (active)
same,normalized growth,"S. cerevisiae deletion strains, locus YPL106C, strain sse1, stronger effect = lower value",0.978
same,normalized growth,"S. cerevisiae deletion strains, locus YPL240C, strain hsp82, stronger effect = lower value",0.849 (active)
same,normalized growth,"S. cerevisiae deletion strains, locus YPL241C, strain CIN2, stronger effect = lower value",0.998
same,normalized growth,"S. cerevisiae deletion strains, locus YPL256C, strain CLN2, stronger effect = lower value",0.962
same,normalized growth,"S. cerevisiae deletion strains, locus YPR119W, strain clb2, stronger effect = lower value",1.02
same,normalized growth,"S. cerevisiae deletion strains, locus YPR141C, strain kar3, stronger effect = lower value",1.04
same,normalized growth,"S. cerevisiae deletion strains, locus YPR163C, strain tif3, stronger effect = lower value",0.952
same,normalized growth,"S. cerevisiae deletion strains, locus YPR167C, strain met16, stronger effect = lower value",1.02
same,normalized growth,"S. cerevisiae deletion strains, strain wtn01, stronger effect = lower value",0.964
same,normalized growth,"S. cerevisiae strains, strain wild type, stronger effect = lower value",0.987
